Laboratory results: PubChem BioAssay (NCI)
About 83,000 compounds went through this panel and 20% of them were active in at least one assay; those are over-represented in the sample as a whole.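 Each cell line was grown in a 96-well plate and treated with one concentration of compound for 48 hours. Values below 10 were considered active.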 Values without a mark were called inactive. Activity calls are given as the source filed them.

Tests used:
Experiment in all cases: NCI-60 one-dose screen, 48 h (100 = growth as untreated, 0 = no growth, -100 = all killed)
Conditions in all cases: 10 µM unless noted
HCT-15 colon = system: HCT-15 colon
HT29 colon = system: HT29 colon
SNB-75 CNS = system: SNB-75 CNS
SNB-19 CNS = system: SNB-19 CNS
U251 CNS = system: U251 CNS
PC-3 prostate = system: PC-3 prostate
SK-MEL-5 melanoma = system: SK-MEL-5 melanoma
UACC-62 melanoma = system: UACC-62 melanoma
LOX IMVI melanoma = system: LOX IMVI melanoma
SK-MEL-28 melanoma = system: SK-MEL-28 melanoma

Compound	growth (HCT-15 colon)	growth (HT29 colon)	growth (SNB-75 CNS)	growth (SNB-19 CNS)	growth (U251 CNS)	growth (PC-3 prostate)	growth (SK-MEL-5 melanoma)	growth (UACC-62 melanoma)	growth (LOX IMVI melanoma)	growth (SK-MEL-28 melanoma)
C[C@H](C(=O)Nc1ccc(S(N)(=O)=O)cc1)S(=O)(=O)c1ccccc1	98.1%	107%	96.9%	95.5%	97.5%	101%	99.2%	102%	98%	115%
C=C1C(=O)O[C@H]2[C@H]1CC/C(COC(=O)NCCOCCOCC(=O)Nc1ccc(OC)c(C(N)=O)c1O)=C\CC[C@@]1(C)O[C@@H]21	85.4%	37.2%	80.1%	77.8%	70.5%	51.4%	–	44.4%	57.2%	47.1%
COc1cc2cc(Oc3ccc(NC(=O)Nc4ccc(Cl)c(C(F)(F)F)c4)cc3)c(C)nc2cc1OCCN1CCOCC1	13.7%	12%	53.3%	24.4%	14.8%	13%	–	29.9%	9.99% (active)	42.9%
CN(C)CCS(=O)(=O)Nc1cc(-c2ccc3ncc(C#N)c(Nc4ccc(F)c(Cl)c4)c3c2)cnc1Cl	-14.6% (active)	5.5% (active)	-21% (active)	-67.2% (active)	-46.2% (active)	-43.5% (active)	–	-77.2% (active)	-61.3% (active)	-31.5% (active)
COc1cccc(Cc2cc(-c3ccccc3)nn(CC(=O)c3ccccc3)c2=O)c1	20.2%	36.6%	50.9%	58%	37.1%	41.4%	–	45.9%	11.8%	73.2%
CCOC(=O)Cn1c(C)c(/C=N/NC(=O)c2cc3c(ccc4ccccc43)o2)c2ccccc21	11%	3.63% (active)	2.97% (active)	18%	15.9%	10.5%	–	35.4%	24.9%	45.2%
O=C1c2cccc3cccc(c23)C(=O)N1Nc1nc(NC2CCCCC2)nc(N2CCOCC2)n1	93.1%	107%	88.9%	91%	97.5%	98.2%	–	89.1%	91.1%	101%
N#Cc1c(Nc2cccc(Cl)c2)sc(C(=O)c2cc3cc(Cl)ccc3o2)c1N	72.6%	80.5%	101%	97.5%	62.6%	62.8%	–	78.6%	85.9%	94.3%
O=C1/C(=C/c2ccccc2[N+](=O)[O-])Oc2ccc(O)c(O)c21	18.6%	32.3%	65.9%	70.3%	54.1%	44.5%	–	-41.1% (active)	14.3%	22.5%
COc1ccc(-c2csc(NC(=O)N3CCN(c4cc5c(cc4F)c(=O)c(C(=O)O)cn5C4CC4)CC3)n2)cc1	14.6%	2.34% (active)	-2.38% (active)	20.8%	6.54% (active)	-0.577% (active)	–	-14.2% (active)	-76.4% (active)	33.7%
COc1ccc(-c2cc3c4c(nc5ccccc5c4c2)CC(c2cc(OC)c(OC)c(OC)c2)O3)cc1 (centres undefined)	45.6%	45.2%	-30% (active)	40.1%	54.8%	52.3%	–	52%	38.4%	44%
CCCCNc1nc(NN2C(=O)c3cccc4cccc(c34)C2=O)nc(-n2cnc3ccccc32)n1	85.2%	98%	85.8%	86.9%	69.3%	77.4%	–	88.3%	87.4%	94.1%
CS(=O)(=O)Nc1cc(-c2ccc3ncnc(Nc4cccc(Cl)c4F)c3c2)cnc1Cl	41.9%	47.6%	9.28% (active)	46.4%	33.6%	41.4%	24.7%	–	4.21% (active)	24.6%
Cc1cc2nc3ccc(N=Nc4ccc(N(C)C)cc4)cc3n(-c3ccccc3)c-2cc1=N	-77.2% (active)	-67% (active)	-84% (active)	-93.7% (active)	-69.4% (active)	-72.3% (active)	-95.3% (active)	–	-66.5% (active)	-96.6% (active)
C=C1C(=O)O[C@H]2[C@H]1CC/C(COC(=O)CCSSCCC(=O)OC/C1=C/CC[C@@]3(C)O[C@H]3[C@H]3OC(=O)C(=C)[C@@H]3CC1)=C\CC[C@@]1(C)O[C@@H]21	-74.2% (active)	-78.7% (active)	52.5%	39.2%	-12% (active)	-11.6% (active)	–	36.7%	-75.8% (active)	-42.8% (active)
COc1ccc(C2CC(c3ccc(Nc4nc(Nc5ccc(F)cc5)nc(Nc5ccc(Cl)cc5)n4)cc3)=NN2C(C)=O)cc1 (centres undefined)	93.6%	108%	85.5%	79.3%	86.7%	85.2%	–	90.6%	105%	114%
CCCCCCNC(=O)Oc1ccc(/C(=C(\C)c2ccc(Cl)cc2)c2ccc(OCCN3CCCCC3)cc2)cc1	8.87% (active)	-10.1% (active)	59.5%	68%	34.7%	29.6%	–	54.5%	3.75% (active)	29.4%
O=C(N/N=C/[C@@H](O)[C@H](O)[C@H](O)CO)c1ccc(NC(=O)c2cccnc2)cc1	103%	105%	90.3%	98.7%	101%	101%	–	99.5%	101%	103%
C=CCNc1ccc2c3c(cccc13)C(=O)N(N1C(=O)c3cccc4cccc(c34)C1=O)C2=O	102%	103%	90.4%	99.3%	95.4%	106%	–	95.7%	90.8%	108%
COc1cc2cc(Oc3ccc(NC(=O)Nc4ccc(Cl)c(Cl)c4)cc3)c(C)nc2cc1OCCN1CCOCC1	88.9%	90.1%	92.9%	90.5%	96.6%	76.7%	–	77.8%	93.5%	101%
O=CN1N=C(c2ccc(Nc3ccnc4cc(Cl)ccc34)cc2)CC1c1ccccc1 (centres undefined)	15.4%	11.6%	56.4%	52.8%	34.5%	42.4%	–	38.4%	13.7%	44.4%
c1ccc(-c2nc3sc(-c4ccccc4)cn3n2)cc1	91.6%	90.3%	84.3%	88.5%	93.6%	63%	–	66.9%	83.3%	107%
